These results are taken from PubChem BioAssay (Tox21).

A short description of assay [1]: qHTS assay to test for compound auto fluorescence at 535 nm (green) in HEK293 cells (AID 720680). The conditions noted are these: green autofluorescence 485/535 nm; series mostly up to 46 µM.
A short description of assay [2]: qHTS assay to test for compound auto fluorescence at 535 nm (green) in HEK293 cell free culture (AID 720682). The conditions noted are these: cell-free medium, green autofluorescence 485/535 nm, stronger effect = higher value; series mostly up to 46 µM. The method in brief:
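No cells present: wells hold DMEM supplemented with 10% FBS, into which compound or vehicle is pinned. Green emission is then recorded (485 nm excitation, 535 nm emission) and scaled to fluorescein.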
(qHTS replaces the single test concentration by a dilution series.)

Assay [3] is described as follows: qHTS assay to test for compound auto fluorescence at 590 nm (red) in HEK293 cell free culture (AID 720683). The conditions noted are these: cell-free medium autofluorescence, Ex540/Em590 red; series mostly up to 46 µM. The method in brief: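 Red-channel autofluorescence of compounds in culture medium (DMEM, 10% FBS), no cells, measured at 540/590 nm. Rose Bengal sodium is the reference fluorophore for equivalence.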

A short description of assay [4]: qHTS assay to test for compound auto fluorescence at 590 nm (red) in HepG2 cell free culture (AID 720684). The conditions noted are these: cell-free medium autofluorescence, red 540/590 nm; series mostly up to 46 µM. The method in brief: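 Cell-free; medium MEM + 10% FBS; compound or DMSO added by pintool; read Ex 540/Em 590 nm; Rose Bengal sodium as red reference fluorophore.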

The nature of assay [5]: qHTS assay to test for compound auto fluorescence at 535 nm (green) in HepG2 cell free culture (AID 720686). The note with it: Cell-free medium, green autofluorescence 485/535 nm; series mostly up to 46 µM.
Assay [6] can be described thus: qHTS assay to test for compound auto fluorescence at 460 nm (blue) in HepG2 cells (AID 720687). The note with it: autofluorescence 405/460 nm, 1 h; series mostly up to 46 µM. The method in brief:
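Blue-channel autofluorescence (Ex/Em 405/460 nm, triamterene-equivalent) was measured after 1 hr compound exposure at 37 C, 5% CO2. Cells were HepG2, plated overnight at 37 C in MEM plus 10% FBS.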

The nature of assay [7]: qHTS assay to identify small molecule antagonists of the glucocorticoid receptor (GR) signaling pathway - cell viability counter screen (AID 720693). Note: nearly all actives have a fitted effect of over 55% in size. Note: potency is the fitted concentration of half-maximal effect. The note with it: GR-bla HeLa viability, CellTiter-Glo luminescence, 18 h, with 5 nM dexamethasone present; series mostly up to 58.5 µM.
The nature of assay [8]: qHTS assay for identifying genotoxic compounds that show differential cytotoxicity against isogenic chicken DT40 cell lines with known DNA damage response pathways - wild type cell line (AID 743012). Note: nearly all actives have a fitted effect of over 60% in size. Note: potency is the fitted concentration of half-maximal effect. The conditions noted are these: DT40 wild type chicken cells viability, CellTiter-Glo, 40 h; series mostly up to 68.4 µM. The method in brief:
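Luminescent ATP viability signal (CellTiter-Glo, 30 min RT) recorded after wild type DT40 cells were incubated with compounds for 40 h at 37 C/5% CO2.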

Assay [9] can be described thus: qHTS assay for identifying genotoxic compounds that show differential cytotoxicity against isogenic chicken DT40 cell lines with known DNA damage response pathways - Rev3 mutant cell line (AID 743014). Note: nearly all actives have a fitted effect of over 55% in size. Note: potency is the fitted concentration of half-maximal effect. The conditions noted are these: chicken DT40 Rev3-/- viability, CellTiter-Glo, 40 h; series mostly up to 68.4 µM.
A short description of assay [10]: qHTS assay for identifying genotoxic compounds that show differential cytotoxicity against isogenic chicken DT40 cell lines with known DNA damage response pathways - Rad54/Ku70 mutant cell line (AID 743015). Note: nearly all actives have a fitted effect of over 60% in size. Note: potency is the fitted concentration of half-maximal effect. The note with it: DT40 Rad54/Ku70 mutant viability, CellTiter-Glo, 40 h; series mostly up to 66.8 µM.
Assay [11] in a line: qHTS assay to identify small molecule antagonists of the androgen receptor (AR) signaling pathway - cell viability counter screen (AID 743033; note: nearly all actives have a fitted effect of over 45% in size; note: potency is the fitted concentration of half-maximal effect). The conditions noted are these: AR-bla HEK293 viability, CellTiter-Glo luminescence, 16 h; series mostly up to 58.5 µM.
Assay [12] is described as follows: qHTS assay to identify small molecule antagonists of the androgen receptor (AR) signaling pathway using the MDA cell line - cell viability counter screen (AID 743041; note: nearly all actives have a fitted effect of over 45% in size; note: potency is the fitted concentration of half-maximal effect). The conditions noted are these: MDA-kb2 viability, CellTiter-Fluor, 16 h, cells co-treated with R1881 androgen agonist; series mostly up to 70.3 µM. The method in brief: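 Viability read by CellTiter-Fluor fluorescence in the same wells as the antagonist screen, added after 15.5 h of a 16 h, 37C exposure. Human breast carcinoma MDA-kb2 AR-luc cells, compounds co-dosed with agonist R1881.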

Assay [13] is described as follows: qHTS assay to test for compound auto fluorescence at 460 nm (blue) in HEK293 cell free culture (AID 720681). The conditions noted are these: cell-free medium, autofluorescence 405/460 nm (blue); series mostly up to 46 µM. An outline of the steps: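 Blue fluorescence (Ex 405/Em 460 nm, triamterene-equivalent) was read immediately after pin transfer of compound or DMSO into medium (DMEM, 10% FBS) without cells.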

A short description of assay [14]: qHTS assay to test for compound auto fluorescence at 460 nm (blue) in HepG2 cell free culture (AID 720685). The note with it: Cell-free culture medium, blue autofluorescence 405/460 nm; series mostly up to 46 µM. The method in brief:
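Cell-free plates of MEM plus 10% FBS received 23 nL compound or DMSO vehicle; blue-channel (405/460 nm) intensity scored against triamterene as reference fluorophore.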

In assay [15] the target is Glucocorticoid receptor (Homo sapiens) (UniProt P04150). Put plainly: qHTS assay to identify small molecule agonists of the glucocorticoid receptor (GR) signaling pathway (AID 720691; active = well fitted activation curve with a large enough effect in the signal ratio in the repeat runs, not every such curve was filed as active; the % refers to the signal ratio). The conditions noted are these: GR-bla HeLa, beta-lactamase reporter ratio, 18 h; activation: at 62.4 µM (top of the series). The method in brief: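 Cells: GR-bla HeLa, endogenous GR with stably integrated GRE-beta-lactamase reporter. Treatment 18 h, 37 C, compounds delivered in DMSO. Detection via LiveBLAzer B/G FRET substrate, 2 h RT, fluorescence intensity.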
Glucocorticoid receptor (Homo sapiens), sequence (P04150 whole entry, looked up): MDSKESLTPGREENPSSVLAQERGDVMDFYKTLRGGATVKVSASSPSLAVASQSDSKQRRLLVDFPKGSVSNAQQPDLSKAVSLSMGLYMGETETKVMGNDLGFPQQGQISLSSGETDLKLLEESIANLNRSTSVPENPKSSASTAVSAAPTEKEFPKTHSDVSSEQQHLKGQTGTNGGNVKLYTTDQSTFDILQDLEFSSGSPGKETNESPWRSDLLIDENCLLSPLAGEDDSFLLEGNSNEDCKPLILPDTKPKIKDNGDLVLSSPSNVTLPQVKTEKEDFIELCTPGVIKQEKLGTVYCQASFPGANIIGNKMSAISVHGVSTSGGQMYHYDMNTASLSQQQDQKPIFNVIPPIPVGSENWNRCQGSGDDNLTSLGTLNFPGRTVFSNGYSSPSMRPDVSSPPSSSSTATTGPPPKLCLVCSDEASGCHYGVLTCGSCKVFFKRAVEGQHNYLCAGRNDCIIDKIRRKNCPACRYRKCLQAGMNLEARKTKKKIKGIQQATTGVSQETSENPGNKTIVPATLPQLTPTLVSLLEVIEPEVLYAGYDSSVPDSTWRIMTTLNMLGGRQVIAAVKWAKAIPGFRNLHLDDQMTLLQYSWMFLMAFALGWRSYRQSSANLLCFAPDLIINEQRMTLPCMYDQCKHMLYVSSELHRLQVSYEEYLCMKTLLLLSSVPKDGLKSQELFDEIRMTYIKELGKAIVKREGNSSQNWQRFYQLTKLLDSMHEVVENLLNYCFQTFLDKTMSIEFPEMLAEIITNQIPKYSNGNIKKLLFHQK

The target is the same in assay [16]. Put plainly: qHTS assay to identify small molecule antagonists of the glucocorticoid receptor (GR) signaling pathway (AID 720692; active = well fitted inhibition curve with a large enough effect in the signal ratio in the repeat runs, not every such curve was filed as active; the % refers to the signal ratio). The note with it: GR-bla HeLa, beta-lactamase FRET ratio, dexamethasone-stimulated, 18 h; series mostly up to 58.5 µM. The method in brief:
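Quantitative HTS in antagonist format: HeLa cells expressing endogenous GR and a stably integrated GRE-bla reporter, stimulated with 5 nM dexamethasone (final) alongside test compounds for 18 h.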

In assay [17] the target is Androgen receptor (Homo sapiens) (UniProt P10275). Put plainly: qHTS assay to identify small molecule antagonists of the androgen receptor (AR) signaling pathway (AID 743035; active = well fitted inhibition curve with a large enough effect in the signal ratio in the repeat runs, not every such curve was filed as active; the % refers to the signal ratio). The note with it: HEK293 AR-UAS-bla, R1881-stimulated, beta-lactamase FRET, 16 h; series mostly up to 58.5 µM. The method in brief:
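Quantitative HTS of the Tox21 10K library used HEK293 AR-UAS-bla cells stimulated with R1881 alongside compound for 16 h at 37C, followed by beta-lactamase FRET detection (LiveBLAzer B/G, 2 h, RT).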

Assay [18] shares this target. In words: qHTS assay to identify small molecule agonists of the androgen receptor (AR) signaling pathway (AID 743036; active = well fitted activation curve with a large enough effect in the signal ratio in the repeat runs, with a control signal flat, not every such curve was filed as active; the % refers to the signal ratio). The note with it: HEK293 AR-UAS-bla GripTite, beta-lactamase FRET ratio, 16 h; series mostly up to 62.4 µM. The method in brief:
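Quantitative HTS of the Tox21 10K library in HEK293 cells bearing a stably integrated UAS-controlled beta-lactamase reporter. Compound exposure lasted 16 h at 37C. Reporter activity was detected by FRET substrate fluorescence after 2 h at room temperature.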

Assay [19] shares this target. Put plainly: qHTS assay to identify small molecule agonists of the androgen receptor (AR) signaling pathway using the MDA cell line (AID 743040; note: nearly all actives have a fitted effect of over 20% in size). The conditions noted are these: MDA-kb2 AR-luc cells, MMTV luciferase, 16 h; series mostly up to 70.3 µM. The method in brief: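 Luciferase agonist assay: 16 h compound exposure at 37C without CO2 in MDA-kb2 AR-luc cells, whose MMTV promoter responds to both AR and GR. Luminescence measured after 30 min room-temperature incubation with ONE-Glo.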

For assay [20] the target is unchanged. Put plainly: qHTS assay to identify small molecule antagonists of the androgen receptor (AR) signaling pathway using the MDA cell line (AID 743042; note: nearly all actives have a fitted effect of over 55% in size; note: potency is the fitted concentration of half-maximal effect). The note with it: MDA-kb2 AR-luc, MMTV luciferase, R1881 antagonist, 16 h; series mostly up to 70.3 µM. The method in brief: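 Antagonist mode: compounds plus R1881 agonist added to MDA-kb2 AR-luc cells, incubated 16 h at 37C. Luciferase reporter luminescence quantified, with multiplexed CellTiter-Fluor readout for cell viability.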

Records with an inconclusive call do not appear. The source made the active and inactive calls. Unless noted, calls come from the whole dose curve; as a rule, active = well fitted curve in the direction sought with a large enough effect in the repeat runs; inconclusive = weak or mixed curves; inactive = no such curve, though single readings can be large; an effect the other way counts as inactive or inconclusive.

Androgen receptor (Homo sapiens), sequence (P10275 whole entry, looked up): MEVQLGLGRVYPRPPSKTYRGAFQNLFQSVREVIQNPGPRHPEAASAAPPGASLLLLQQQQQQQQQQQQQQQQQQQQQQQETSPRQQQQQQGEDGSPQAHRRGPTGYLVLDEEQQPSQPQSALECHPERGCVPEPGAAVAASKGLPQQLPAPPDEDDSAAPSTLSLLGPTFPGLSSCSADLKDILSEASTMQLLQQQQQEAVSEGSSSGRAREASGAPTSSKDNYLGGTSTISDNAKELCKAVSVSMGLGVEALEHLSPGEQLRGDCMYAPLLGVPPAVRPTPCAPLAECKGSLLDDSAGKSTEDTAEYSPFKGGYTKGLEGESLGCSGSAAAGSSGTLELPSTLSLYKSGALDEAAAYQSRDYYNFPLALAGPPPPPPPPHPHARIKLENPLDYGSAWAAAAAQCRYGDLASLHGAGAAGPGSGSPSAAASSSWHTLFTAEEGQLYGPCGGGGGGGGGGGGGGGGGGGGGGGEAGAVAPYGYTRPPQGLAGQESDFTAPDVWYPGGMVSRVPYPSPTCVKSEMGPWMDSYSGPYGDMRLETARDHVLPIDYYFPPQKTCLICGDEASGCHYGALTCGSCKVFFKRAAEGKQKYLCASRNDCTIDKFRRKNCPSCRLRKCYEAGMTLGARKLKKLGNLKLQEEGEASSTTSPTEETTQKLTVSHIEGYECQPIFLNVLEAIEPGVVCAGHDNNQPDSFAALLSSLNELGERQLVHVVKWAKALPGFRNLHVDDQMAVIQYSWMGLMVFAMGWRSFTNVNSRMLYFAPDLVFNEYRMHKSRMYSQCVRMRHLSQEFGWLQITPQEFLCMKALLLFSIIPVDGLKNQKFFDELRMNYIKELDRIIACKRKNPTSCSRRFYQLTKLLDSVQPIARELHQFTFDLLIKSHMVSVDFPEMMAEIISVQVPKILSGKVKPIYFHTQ

With `O=C(Cn1cnnn1)N[C@@H]1C(=O)N2C(C(=O)O)=C(CSc3nncs3)CS[C@H]12`, the compound was called inactive in assay [1], in assay [2], in assay [3] and in [4]. The Potency entry in assay [5], in assay [6], in [7], in assay [8], in assay [9] and in assay [10] was “inactive” throughout. Moreover, the Potency entry in assay [11] and in assay [12] was “inactive” each time.
Turning to `O=C(O)[C@@H]1C[C@H](CP(=O)(O)O)CCN1`, the Potency result in assay [13], in [14], in assay [5], in assay [6], in assay [15] and in [16] was “inactive” each time. In addition, the Potency result in assay [7], in assay [8], in assay [9], in [10], in assay [11] and in [17] was “inactive” in each case. For the same compound, the Potency result in assay [18], in assay [19], in assay [12] and in assay [20] was “inactive” in each case. Also, the compound was called inactive in [2], in [3] and in assay [4].
Consider `CC1=C(/C=C/C(C)=C/C=C/C(C)=C/C=C/C=C(C)/C=C/C=C(C)/C=C/C2=C(C)CCCC2(C)C)C(C)(C)CCC1`, for which the compound was called inactive in [1], in assay [2] and in [3]. Moreover, the Potency entry in assay [14], in assay [5], in assay [6], in assay [15], in assay [16] and in [7] was “inactive” in each case. The Potency result in assay [8], in [9], in [10], in assay [11], in assay [17] and in assay [18] was “inactive” each time. The Potency entry in [19], in assay [12] and in [20] was “inactive” throughout.
Take `CC(C)CCC[C@@H](C)[C@H]1CC[C@H]2[C@@H]3CC=C4C[C@@H](O)CC[C@]4(C)[C@H]3CC[C@]12C`: the call in assay [1], in [2] and in assay [3] was inactive. Moreover, the Potency entry in assay [14], in [5], in [6], in assay [15], in assay [16] and in assay [7] was “inactive” throughout. Further, the Potency result in [8], in assay [9], in assay [10], in [11] and in [12] was “inactive” each time.
`O=C(O)c1cc(=O)c2c3nc4ccccc4oc-3cc(=O)c2[nH]1`: the outcome in assay [1], in assay [2], in assay [3] and in [4] was inactive. The Potency result in [14], in assay [5], in assay [6], in assay [15], in assay [7] and in [9] was “inactive” throughout. For the same compound, the Potency result in assay [11] is “inactive”.
On to `CC(C)c1ccc2sc3ccccc3c(=O)c2c1`, for which the result in assay [1], in [2], in assay [3] and in assay [4] was inactive. Further, the Potency result in assay [5], in assay [15], in [16], in [7] and in [12] was “inactive” each time. Besides, the Potency in assay [8] was 48.6 µM (active); in [9], 54.5 µM (active); in assay [10], 54.5 µM (active).
`CN(C[C@@H](CC[N+]12CCC(C3CCCCC3)(CC1)CC2)c1ccc(Cl)c(Cl)c1)C(=O)c1cc(C(F)(F)F)cc(C(F)(F)F)c1`: the compound was called inactive in [1], in assay [2], in assay [3] and in assay [4]. For the same compound, the Potency result in [14], in [5] and in [19] was “inactive” each time. Moreover, the Potency in assay [7] was 17.4 µM (active); in [8], 6.86 µM (active); in assay [10], 8.63 µM (active); in [11], 19.5 µM (active); in assay [12], 61.1 µM (active); in assay [20], 54.5 µM (active).
